The results in this text go back to PubChem BioAssay.

The term inhibition denotes the change of the read-out against control, counted positive when it falls.

SMILES strings stand for the structures. A number with no mark means an inactive call. Active and inactive are the calls of the source. Unless noted, no stated cut-off is given here; in the data, active means inhibition above about 44%; inactive means the rest.

Assay [1] addresses Nuclear receptor coactivator 3 (Homo sapiens) (UniProt Q9Y6Q9). In words: NCOA3 GAL4-fusion reporter inhibition – cell-based, luminescence, quadruplicate, confirmation (AID 588792;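 active means mean inhibition over 43.08%, the solvent-only control mean plus 3 SD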;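 further: 0% = DMSO treated cells and 100% = gossypol at 36 µM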). To be noted: HEK293 GAL4-SRC3 luciferase reporter, at 3.6 µM, hits give high values.
In assay [2] the test system is transactivating tegument protein VP16 (Human herpesvirus 1), Gal4-VP16 luciferase reporter. In words: repression of VP16-driven luciferase reporter – cell-based, luminescence, high throughput, counter-screen for SRC3 inhibitor project (AID 588794; in the data active means inhibition above about 30%). Conditions: mammalian cells, at 3.6 µM, hits give high values.
In assay [3] the target is Nuclear receptor coactivator 1 (Homo sapiens) (UniProt Q15788). The assay can be described thus: NCOA1 GAL4-fusion reporter inhibition – cell-based, luminescence, quadruplicate, confirmation (AID 588820;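 active means mean inhibition above 46.68%, the untreated control wells mean plus 3 SD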;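 further: 0% = DMSO wells and 100% = gossypol 36 µM treated wells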). To be noted: HEK293 GAL4-SRC1 luciferase reporter, at 3.6 µM, hits give high values.
Nuclear receptor coactivator 1 (Homo sapiens), sequence (Q15788 whole entry, looked up, the tested form may be a part): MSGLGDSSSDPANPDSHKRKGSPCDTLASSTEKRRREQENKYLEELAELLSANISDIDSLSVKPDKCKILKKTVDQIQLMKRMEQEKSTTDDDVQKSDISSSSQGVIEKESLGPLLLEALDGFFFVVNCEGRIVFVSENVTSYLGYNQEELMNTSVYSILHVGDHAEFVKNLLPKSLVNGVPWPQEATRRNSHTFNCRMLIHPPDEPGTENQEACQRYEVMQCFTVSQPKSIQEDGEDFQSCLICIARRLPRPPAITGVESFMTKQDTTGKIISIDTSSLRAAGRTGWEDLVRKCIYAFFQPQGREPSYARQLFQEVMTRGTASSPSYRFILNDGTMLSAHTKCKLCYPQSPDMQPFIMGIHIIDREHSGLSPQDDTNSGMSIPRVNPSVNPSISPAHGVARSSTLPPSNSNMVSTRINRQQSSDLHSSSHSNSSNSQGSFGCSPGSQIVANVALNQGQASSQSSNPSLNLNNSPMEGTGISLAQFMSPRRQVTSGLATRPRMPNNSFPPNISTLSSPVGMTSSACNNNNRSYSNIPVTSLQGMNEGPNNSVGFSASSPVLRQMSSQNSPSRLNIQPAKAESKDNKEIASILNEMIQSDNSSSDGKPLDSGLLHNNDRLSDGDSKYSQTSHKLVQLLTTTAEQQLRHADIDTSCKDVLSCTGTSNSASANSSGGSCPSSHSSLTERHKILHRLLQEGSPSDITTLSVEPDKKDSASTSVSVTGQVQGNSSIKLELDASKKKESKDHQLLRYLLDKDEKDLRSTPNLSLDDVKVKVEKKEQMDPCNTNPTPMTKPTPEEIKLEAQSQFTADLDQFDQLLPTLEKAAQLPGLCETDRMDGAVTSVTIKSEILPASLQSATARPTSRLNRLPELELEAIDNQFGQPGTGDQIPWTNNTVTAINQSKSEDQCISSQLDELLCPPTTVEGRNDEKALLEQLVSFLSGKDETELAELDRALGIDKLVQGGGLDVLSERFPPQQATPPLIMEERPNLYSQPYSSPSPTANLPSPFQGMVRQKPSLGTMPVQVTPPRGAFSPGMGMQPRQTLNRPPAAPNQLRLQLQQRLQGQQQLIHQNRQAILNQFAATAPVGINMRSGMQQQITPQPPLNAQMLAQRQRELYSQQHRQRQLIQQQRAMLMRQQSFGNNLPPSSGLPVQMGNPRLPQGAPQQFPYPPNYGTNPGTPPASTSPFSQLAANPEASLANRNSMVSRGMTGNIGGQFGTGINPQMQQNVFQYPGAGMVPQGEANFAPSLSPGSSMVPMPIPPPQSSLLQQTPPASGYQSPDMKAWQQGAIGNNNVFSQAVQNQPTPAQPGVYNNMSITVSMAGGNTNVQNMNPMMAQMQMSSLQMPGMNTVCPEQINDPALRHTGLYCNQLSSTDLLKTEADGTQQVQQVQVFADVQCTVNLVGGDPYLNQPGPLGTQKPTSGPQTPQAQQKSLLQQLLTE
Assay [4] is described as follows: repression of VP16-driven luciferase reporter – cell-based, luminescence, high throughput, counter-screen for SRC1 inhibitor project (AID 588824; in the data active means inhibition above about 25%). To be noted: cell-based VP16 transactivation luciferase luminescence; at 3.6 µM; hits give high values. A general note: A reporter such as luciferase makes a cellular process visible.
The nature of assay [5]: StAR promoter reporter inhibitors, counter-screen for LRH-1 inverse agonist project, cell-based, luminescence, high throughput (AID 651611; in the data active means inhibition above about 28%). Conditions: StAR promoter luciferase reporter counterscreen, at 3.6 µM, hits give high values. In general terms: The purpose of a counterscreen is to sort out artefacts and off-target activity.
Assay [6] concerns the target Nuclear receptor subfamily 5 group A member 2 (Homo sapiens) (UniProt O00482). The assay can be described thus: NR5A2 activity suppression in reporter cells – cell-based, luminescence, confirmation (AID 651613; in the data active means inhibition above about 42%;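 further: HEK293T cells co-transfected with LRH-1 and StAR promoter luciferase reporter; 0% = vehicle wells and 100% = parental cells lacking receptor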). To be noted: cell-based LRH-1 luciferase reporter, inverse agonism; at 3.6 µM; hits give high values.
For assay [7], the target named is Steroidogenic factor 1 (Homo sapiens) (UniProt Q13285). In words: inverse agonism at SF1 nuclear receptor – cell-based, luminescence, high throughput, counter-screen for LRH-1 inverse agonist project (AID 651614).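 Further: cells cotransfected with StAR promoter reporter and SF1 expression vector; 0% = vehicle on cells with receptor and 100% = vehicle on cells lacking receptor.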 Conditions: cell-based SF1 luciferase reporter, at 3.6 µM, hits give high values.
Assay [8] is described as follows: compounds suppressing VP16-driven luciferase signal – cell-based, luminescence, high throughput, counter-screen for LRH-1 inverse agonist project (AID 651615; in the data active means inhibition above about 33%). Conditions: Gal4-VP16 luciferase reporter cells, at 3.6 µM, hits give high values.
Assay [9] has as its system transactivating tegument protein VP16 (Human herpesvirus 1). In words: compounds suppressing VP16-driven luciferase signal – cell-based, luminescence, single concentration, counter-screen for SRC2 inhibitor project (AID 652007; in the data active means inhibition above about 36%). To be noted: cell-based VP16 transactivation luciferase reporter, at 8.9 µM, hits give high values.
Assay [10] addresses Nuclear receptor coactivator 2 (Homo sapiens) (UniProt Q15596). The assay can be described thus: inhibition of GAL4-SRC2 driven luciferase expression – cell-based, luminescence, HEK293, triplicate, confirmation (AID 652008;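 active means mean inhibition above 46.5%, the solvent-only control mean plus 3 SD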;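 further: 0% = DMSO-treated cells and 100% = Gossypol at 36 µM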). Conditions: HEK293 GAL4-SRC2 luciferase reporter, at 8.9 µM, hits give high values.

Nuclear receptor coactivator 2 (Homo sapiens), sequence (Q15596 whole entry, looked up, the tested form may be a part): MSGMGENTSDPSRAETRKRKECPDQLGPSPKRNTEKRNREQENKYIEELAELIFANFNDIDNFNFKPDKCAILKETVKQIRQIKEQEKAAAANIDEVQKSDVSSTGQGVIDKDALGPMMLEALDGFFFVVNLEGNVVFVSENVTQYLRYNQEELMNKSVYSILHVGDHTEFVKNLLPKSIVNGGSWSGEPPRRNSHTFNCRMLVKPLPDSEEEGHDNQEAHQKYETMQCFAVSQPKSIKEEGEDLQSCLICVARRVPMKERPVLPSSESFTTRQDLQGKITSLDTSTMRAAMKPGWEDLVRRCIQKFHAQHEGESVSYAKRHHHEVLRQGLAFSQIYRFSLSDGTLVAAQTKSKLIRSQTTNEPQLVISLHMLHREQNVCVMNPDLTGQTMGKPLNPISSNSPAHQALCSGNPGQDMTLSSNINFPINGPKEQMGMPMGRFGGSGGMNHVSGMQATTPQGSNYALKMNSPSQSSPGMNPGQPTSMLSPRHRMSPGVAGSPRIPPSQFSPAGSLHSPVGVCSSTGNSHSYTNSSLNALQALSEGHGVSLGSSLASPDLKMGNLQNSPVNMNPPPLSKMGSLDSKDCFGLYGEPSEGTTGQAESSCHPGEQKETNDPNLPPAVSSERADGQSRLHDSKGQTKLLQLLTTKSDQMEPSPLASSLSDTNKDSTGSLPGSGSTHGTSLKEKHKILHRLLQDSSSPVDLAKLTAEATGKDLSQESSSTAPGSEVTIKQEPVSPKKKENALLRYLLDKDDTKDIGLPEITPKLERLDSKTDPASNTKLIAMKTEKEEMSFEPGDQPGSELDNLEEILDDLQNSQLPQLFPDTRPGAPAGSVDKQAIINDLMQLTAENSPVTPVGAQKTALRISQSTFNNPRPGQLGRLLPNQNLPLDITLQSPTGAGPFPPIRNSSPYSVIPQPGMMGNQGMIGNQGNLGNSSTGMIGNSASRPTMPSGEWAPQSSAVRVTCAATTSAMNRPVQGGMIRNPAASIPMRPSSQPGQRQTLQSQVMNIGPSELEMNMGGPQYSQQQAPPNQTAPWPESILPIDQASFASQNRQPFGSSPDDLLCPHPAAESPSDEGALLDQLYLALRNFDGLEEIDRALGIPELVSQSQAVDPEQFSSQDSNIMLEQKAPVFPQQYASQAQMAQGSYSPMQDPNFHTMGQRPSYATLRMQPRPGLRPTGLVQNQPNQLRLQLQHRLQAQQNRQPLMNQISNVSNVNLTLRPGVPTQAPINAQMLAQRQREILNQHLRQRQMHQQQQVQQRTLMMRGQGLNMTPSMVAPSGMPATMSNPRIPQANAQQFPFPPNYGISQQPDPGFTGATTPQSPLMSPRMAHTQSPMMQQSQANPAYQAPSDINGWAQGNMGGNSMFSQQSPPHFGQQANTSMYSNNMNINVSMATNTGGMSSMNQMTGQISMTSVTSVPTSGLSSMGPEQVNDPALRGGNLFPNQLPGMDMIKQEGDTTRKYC
Nuclear receptor subfamily 5 group A member 2 (Homo sapiens), sequence (O00482 whole entry, looked up): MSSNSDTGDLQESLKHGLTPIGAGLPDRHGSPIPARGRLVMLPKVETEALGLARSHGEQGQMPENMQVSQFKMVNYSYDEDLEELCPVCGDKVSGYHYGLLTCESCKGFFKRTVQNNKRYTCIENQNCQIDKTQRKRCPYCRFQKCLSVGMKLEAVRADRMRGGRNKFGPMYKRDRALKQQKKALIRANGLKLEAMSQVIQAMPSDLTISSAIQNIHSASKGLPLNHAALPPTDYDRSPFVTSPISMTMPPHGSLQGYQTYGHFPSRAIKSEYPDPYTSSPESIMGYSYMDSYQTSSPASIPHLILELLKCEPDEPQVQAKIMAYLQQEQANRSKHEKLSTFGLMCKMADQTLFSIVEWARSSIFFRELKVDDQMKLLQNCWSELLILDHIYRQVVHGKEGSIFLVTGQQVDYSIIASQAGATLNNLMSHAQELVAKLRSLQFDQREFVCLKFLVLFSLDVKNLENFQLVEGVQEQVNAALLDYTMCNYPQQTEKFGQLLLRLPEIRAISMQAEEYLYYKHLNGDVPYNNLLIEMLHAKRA
Nuclear receptor coactivator 3 (Homo sapiens), sequence (Q9Y6Q9 whole entry, looked up, the tested form may be a part): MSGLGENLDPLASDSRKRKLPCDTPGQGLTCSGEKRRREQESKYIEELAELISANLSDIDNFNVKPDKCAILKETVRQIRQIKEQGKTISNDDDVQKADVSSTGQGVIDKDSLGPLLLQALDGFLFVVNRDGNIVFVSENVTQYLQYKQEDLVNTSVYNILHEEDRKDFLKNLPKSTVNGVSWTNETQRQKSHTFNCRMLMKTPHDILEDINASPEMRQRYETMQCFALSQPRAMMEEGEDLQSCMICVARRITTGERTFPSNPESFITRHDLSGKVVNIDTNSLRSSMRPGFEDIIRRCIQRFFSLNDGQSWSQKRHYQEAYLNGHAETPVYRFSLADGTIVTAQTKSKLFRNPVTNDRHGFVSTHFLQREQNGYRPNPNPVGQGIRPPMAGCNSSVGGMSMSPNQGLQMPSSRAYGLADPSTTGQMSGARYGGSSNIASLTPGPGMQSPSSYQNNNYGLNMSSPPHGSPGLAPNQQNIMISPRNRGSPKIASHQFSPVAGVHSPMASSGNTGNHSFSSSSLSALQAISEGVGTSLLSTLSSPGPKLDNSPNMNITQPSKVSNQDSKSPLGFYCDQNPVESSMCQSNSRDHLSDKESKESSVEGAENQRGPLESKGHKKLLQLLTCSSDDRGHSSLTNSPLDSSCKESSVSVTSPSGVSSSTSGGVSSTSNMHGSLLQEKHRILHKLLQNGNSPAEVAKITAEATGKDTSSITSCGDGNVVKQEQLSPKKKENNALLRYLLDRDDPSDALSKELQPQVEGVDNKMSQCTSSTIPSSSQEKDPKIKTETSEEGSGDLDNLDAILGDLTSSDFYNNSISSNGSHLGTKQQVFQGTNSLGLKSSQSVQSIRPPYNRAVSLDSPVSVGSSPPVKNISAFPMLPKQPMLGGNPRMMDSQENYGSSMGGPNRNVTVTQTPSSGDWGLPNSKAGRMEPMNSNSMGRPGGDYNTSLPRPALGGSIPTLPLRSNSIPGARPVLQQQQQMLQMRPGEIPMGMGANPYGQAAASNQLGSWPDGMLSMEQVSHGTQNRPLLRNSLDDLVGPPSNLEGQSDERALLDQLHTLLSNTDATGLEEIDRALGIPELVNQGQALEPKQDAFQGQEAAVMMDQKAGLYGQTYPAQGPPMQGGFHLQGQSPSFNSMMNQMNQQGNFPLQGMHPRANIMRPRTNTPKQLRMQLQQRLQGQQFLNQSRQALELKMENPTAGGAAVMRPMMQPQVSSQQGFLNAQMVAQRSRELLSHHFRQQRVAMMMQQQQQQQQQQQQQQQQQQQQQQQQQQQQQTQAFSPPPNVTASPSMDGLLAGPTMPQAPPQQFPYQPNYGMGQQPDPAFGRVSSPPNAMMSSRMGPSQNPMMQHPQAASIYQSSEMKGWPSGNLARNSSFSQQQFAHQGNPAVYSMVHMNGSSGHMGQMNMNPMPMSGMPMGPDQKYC

As for `CC(C)(C)NCC(=Cc1ccccc1)C(=O)c1ccccc1`, the inhibition in assay [1] was 50% (active); in [2], 82.9% (active); in [3] it was -38.5%; in assay [4], 87.5% (active); in assay [5] it was 44.6% (active); in [6], 84.1% (active). Besides, the inhibition in [7] is 84.3% (active); in assay [8] it was 89.1% (active); in assay [9], 72.5% (active); in assay [10], 71.1% (active).
Turning to `S=C(NCCCCN(Cc1ccc(Cl)cc1)c1ccc(Br)cn1)NCCCc1cnc[nH]1`, the inhibition in [1] is 93.1% (active); in [2], 72.5% (active); in assay [3], 76.5% (active); in [4], 60.9% (active); in assay [5], 90.1% (active); in assay [6], 103% (active). Also, the inhibition in assay [7] was 96.7% (active); in assay [8], 86.5% (active); in assay [9] it was 23.1%; in [10], 54.5% (active).
In the case of `COC(=O)CCn1nnc(-c2ccc(C(C)C)cc2)n1`, the inhibition is 55.4% (active) in assay [1]; 38.7% (active) in assay [2]; 40.5% in assay [3]; 35.6% (active) in assay [4]; 48.7% (active) in [5]; 55% (active) in assay [6]. The inhibition in assay [7] was 46.7% (active); in assay [8], 39.9% (active); in [9] it was 58.8% (active); in [10], 92.6% (active).
Take `CC(C)CCCCCCCCCCCCC(=O)NCC(=O)NC1C(C)OC(Nc2ncnc3nc[nH]c23)C(O)C1O` (stereo not given): the inhibition in assay [1] is 98.9% (active); in assay [2], 98.8% (active); in [3], 96.6% (active); in assay [4], 98.8% (active); in assay [5], 94.7% (active); in assay [6], 111% (active). In addition, the inhibition in assay [7] was 97.7% (active); in assay [8], 95.8% (active); in assay [9], 76.9% (active); in [10], 72.2% (active).
Regarding `Cc1cc(C)c2c(N)c(C(=O)Nc3ncc(C)s3)sc2n1`, the inhibition is 49.7% (active) in assay [1]; 34.4% (active) in assay [2]; -42.2% in assay [3]; 24.3% in assay [4]; 36.9% (active) in assay [5]; 14.3% in assay [6]. Moreover, the inhibition in assay [7] is 55.7% (active); in assay [8], 4.69%; in [9], 55.6% (active); in assay [10] it was 77.2% (active).
Take `NC(=O)c1cc2ccncc2c2ccccc12`: the inhibition in assay [1] was 80.3% (active); in assay [2], 64.8% (active); in [3], 78.5% (active); in assay [4], 59.3% (active); in assay [5], 42.8% (active); in assay [6] it was 62.1% (active). Further, the inhibition is 58.1% (active) in assay [7], 77.2% (active) in assay [8], 20.5% in assay [9] and 68.9% (active) in assay [10].
Take `CCCN(CCC)C1=CC(=[N+]2CCCC2)CC(C)(C)C1`: the inhibition was 25.5% in assay [1]; 56.8% (active) in [2]; 36.1% in assay [3]; 55.3% (active) in assay [4]; 38.3% (active) in assay [5]; 106% (active) in assay [6]. In addition, the inhibition is 78.8% (active) in [7], 86.6% (active) in [8], 29% in [9] and 18.8% in [10].
With `CN1CCN(c2ccc(-c3ccc4ccccc4n3)cc2)CC1`, the inhibition in assay [1] is 72.1% (active); in assay [2], 62.6% (active); in [3], 34.8%; in assay [4] it was 36.6% (active); in [5], 63.8% (active); in [6], 8.01%. Moreover, the inhibition in assay [7] is 64% (active); in [8], 26.9%; in assay [9] it was 61.1% (active); in assay [10], 79.3% (active).
On to `Cc1ccc(NC(=O)c2cc(C)n(-c3ccccc3)c2C)cc1`, for which the inhibition was 43.4% (active) in assay [1]; 23.7% in assay [2]; 1.09% in assay [3]; -11.4% in assay [4]; 45.2% (active) in [5]; -63.5% in assay [6]. Also, the inhibition in assay [7] was 20.4%; in assay [8] it was -42.7%; in assay [9], 61.3% (active); in assay [10], 69.8% (active).
With `Cc1ccc(/C=C2/SC(=S)N(CCCC(=O)Nc3ccc(O)cc3)C2=O)cc1`, the inhibition is 57% (active) in assay [1]; 12.8% in assay [2]; 41.2% in assay [3]; 3.55% in [4]; 55% (active) in assay [5]; 6.39% in assay [6]. Besides, the inhibition in [7] is 52.3% (active); in [8] it was -5.05%; in assay [9], 43.6% (active); in assay [10], 54.1% (active).
For `N#Cc1c(N)n(C2OC(CO)C(O)C2O)c2ncnc(N)c12` (stereo not given), the inhibition in assay [1] is 96% (active); in [2], 96% (active); in [3], 79.9% (active); in [4], 95.1% (active); in [5], 85.9% (active); in assay [6] it was 106% (active). Moreover, the inhibition was 95.6% (active) in [7], 96.3% (active) in assay [8], 62% (active) in assay [9] and 66.3% (active) in assay [10].
